BAZ2B inh: blocks human BAZ2B | Q9UIF8 | AlphaScreen BAZ2B-H3K14Ac peptide displacement | Potency, µM (top dose mostly 114 µM), without a hit: top-dose activity change, negative = inhibition, actives largely listed as inhibitors | 360,000 tested, 4.4% active; also: potency is read from the fitted curve at half-maximal effect; % is scaled to controls: 0 for no effect and ±100 for the full control effect; nearly all actives have a fitted effect of over 60% in size
Target sequence (Q9UIF8 whole entry, looked up): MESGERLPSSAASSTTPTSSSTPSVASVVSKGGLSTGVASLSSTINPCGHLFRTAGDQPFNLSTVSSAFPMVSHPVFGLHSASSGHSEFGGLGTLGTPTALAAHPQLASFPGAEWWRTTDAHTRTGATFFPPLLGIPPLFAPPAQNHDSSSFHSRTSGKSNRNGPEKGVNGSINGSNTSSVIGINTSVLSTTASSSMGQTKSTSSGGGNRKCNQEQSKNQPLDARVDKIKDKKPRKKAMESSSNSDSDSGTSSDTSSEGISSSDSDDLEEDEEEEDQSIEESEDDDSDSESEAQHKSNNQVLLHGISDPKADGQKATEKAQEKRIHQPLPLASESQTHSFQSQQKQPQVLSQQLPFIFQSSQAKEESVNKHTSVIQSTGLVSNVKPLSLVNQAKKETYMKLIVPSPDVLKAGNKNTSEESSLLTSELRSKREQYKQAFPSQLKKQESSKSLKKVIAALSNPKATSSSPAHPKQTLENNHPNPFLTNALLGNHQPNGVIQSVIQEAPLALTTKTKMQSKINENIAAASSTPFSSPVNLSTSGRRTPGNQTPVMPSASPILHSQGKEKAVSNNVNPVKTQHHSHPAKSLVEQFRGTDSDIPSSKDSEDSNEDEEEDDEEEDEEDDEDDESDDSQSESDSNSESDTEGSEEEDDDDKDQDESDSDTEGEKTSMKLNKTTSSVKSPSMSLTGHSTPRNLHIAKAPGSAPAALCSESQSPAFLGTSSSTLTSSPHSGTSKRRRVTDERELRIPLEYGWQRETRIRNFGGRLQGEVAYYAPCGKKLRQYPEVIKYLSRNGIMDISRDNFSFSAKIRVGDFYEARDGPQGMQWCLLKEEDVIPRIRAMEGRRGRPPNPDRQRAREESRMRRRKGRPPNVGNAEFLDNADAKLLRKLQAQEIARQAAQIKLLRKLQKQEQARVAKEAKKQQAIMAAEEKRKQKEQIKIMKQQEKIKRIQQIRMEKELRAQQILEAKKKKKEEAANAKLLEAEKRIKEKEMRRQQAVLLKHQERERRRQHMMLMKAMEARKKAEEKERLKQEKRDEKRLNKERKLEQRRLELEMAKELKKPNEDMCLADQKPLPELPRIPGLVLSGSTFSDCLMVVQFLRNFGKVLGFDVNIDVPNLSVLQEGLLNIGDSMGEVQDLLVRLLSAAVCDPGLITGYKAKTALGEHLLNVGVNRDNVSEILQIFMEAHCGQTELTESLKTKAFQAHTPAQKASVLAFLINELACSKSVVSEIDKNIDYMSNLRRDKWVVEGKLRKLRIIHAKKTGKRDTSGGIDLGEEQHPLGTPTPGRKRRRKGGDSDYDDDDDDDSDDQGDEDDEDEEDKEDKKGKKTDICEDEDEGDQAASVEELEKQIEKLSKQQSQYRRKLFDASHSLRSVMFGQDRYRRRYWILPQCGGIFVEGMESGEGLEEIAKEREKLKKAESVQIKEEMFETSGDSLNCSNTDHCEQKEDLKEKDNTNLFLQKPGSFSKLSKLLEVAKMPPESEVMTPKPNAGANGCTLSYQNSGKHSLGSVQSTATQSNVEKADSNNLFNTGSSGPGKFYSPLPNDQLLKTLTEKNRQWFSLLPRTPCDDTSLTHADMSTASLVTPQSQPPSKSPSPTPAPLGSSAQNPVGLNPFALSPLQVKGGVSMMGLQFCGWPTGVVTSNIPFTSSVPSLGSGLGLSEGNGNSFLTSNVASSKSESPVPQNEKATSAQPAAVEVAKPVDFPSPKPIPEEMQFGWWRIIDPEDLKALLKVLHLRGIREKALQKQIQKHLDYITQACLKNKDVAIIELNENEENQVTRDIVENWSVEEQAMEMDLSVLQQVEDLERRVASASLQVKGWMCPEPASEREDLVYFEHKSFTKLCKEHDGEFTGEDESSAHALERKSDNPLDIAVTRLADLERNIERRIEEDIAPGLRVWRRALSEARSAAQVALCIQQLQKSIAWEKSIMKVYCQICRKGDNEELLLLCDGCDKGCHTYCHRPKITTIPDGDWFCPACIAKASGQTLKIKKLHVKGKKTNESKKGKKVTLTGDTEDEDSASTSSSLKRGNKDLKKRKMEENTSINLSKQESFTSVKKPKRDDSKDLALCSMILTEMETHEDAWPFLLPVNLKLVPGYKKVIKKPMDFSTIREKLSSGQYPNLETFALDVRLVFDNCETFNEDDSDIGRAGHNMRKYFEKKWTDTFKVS
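Compounds, titrated to a top concentration of 110 uM, were incubated 30 min at room temperature with preformed BAZ2B/acetyl-K14 H3 peptide complex (50 nM each). Proximity signal was measured by AlphaScreen after 20 min with beads.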
HP1b binding inh: HP1-beta chromodomain-methylated histone interaction inhibition | AID 540317 | 390,000 tested, 0.56% active | AlphaScreen HP1-beta / biotin-H3K9me3 peptide binding | Potency, µM (series often up to 114 µM), for inactives: at the top dose activity change, negative = inhibition, hits mostly inhibitors | P83916; also: potency is read from the fitted curve at half-maximal effect; nearly all actives have a fitted effect of over 70% in size
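HP1-beta protein (50 nM final) preincubated 30 min at room temperature with biotinylated H3(1-18)K9me3 peptide (50 nM) in PBS pH 7.4, 0.01% Tween-20, then compound added for 30 min. AlphaScreen streptavidin donor/nickel chelate acceptor beads (10 ug/mL final), 30 min dark, luminescence read.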
JMJD2A Tudor: JMJD2A Tudor domain (human) inhibition. O75164. AlphaScreen JMJD2A-Tudor / H3K4me3 peptide binding. Potency, µM (titrated, usually from 114 µM), without a hit: top-dose activity change, negative = inhibition, most hits filed as inhibitors. 390,000 tested, 4.4% active; also: potency is read from the fitted curve at half-maximal effect; % is scaled to controls: 0 for no effect and ±100 for the full control effect; nearly all actives have a fitted effect of over 50% in size
Sfp inh: Sfp phosphopantetheinyl transferase inhibition; Biochemical Sfp PPTase activity, qHTS; Potency, µM, for inactives: largest response in the series, negative = inhibition, most hits filed as inhibitors; 310,000 tested, 3.5% active; Q9F4F7;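 also: the enzyme is Sfp with the accession as filed and its product quenches rhodamine fluorescence; potency is read from the fitted curve at half-maximal effect; 0% = enzyme reaction without inhibitor and -100% = no enzyme wells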
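Sfp 15 nM + cpd, 15 min RT; start w/ rhodamine-CoA 5 uM, BHQ-2-YbbR 12.5 uM (final); 50 mM Hepes pH 7.6, 10 mM MgCl2, 0.01% NP-40, 0.01% BSA; read 525/598 nm at 0 and 30 min.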
L3MBTL1 block: blocks human L3MBTL1. Q9Y468. AlphaScreen L3MBTL1–H3K9me1 peptide binding. Potency, µM (series often up to 57.1 µM), without a hit: at the top dose activity, negative = inhibition, hits mostly inhibitors. 230,000 tested, 0.66% active. AID 485360; also: potency is read from the fitted curve at half-maximal effect; % is scaled to controls: 0 for no effect and ±100 for the full control effect; nearly all actives have a fitted effect of over 60% in size
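Read-out is AlphaScreen signal from streptavidin donor and nickel chelate acceptor beads (10 ug/mL final each) bridging L3MBTL1 (50 nM) and biotinylated K9-monomethylated H3(1-15) peptide (75 nM), after 30 min compound exposure at room temperature.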
G9a inh-1: G9a (human) methyltransferase inhibition; G9a H3K9 monomethylation, AlphaScreen, 2 h; 350,000 tested, 8.8% active; Potency, µM (series often up to 102 µM), for inactives: at the top dose activity, negative = inhibition, most hits filed as inhibitors; also: potency is read from the fitted curve at half-maximal effect; % is scaled to controls: 0 for no effect and ±100 for the full control effect; nearly all actives have a fitted effect of over 75% in size
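Quantitative HTS format: methyltransferase activity on a biotin-tagged H3K9 peptide is measured by AlphaScreen, using a rabbit anti-monomethyl-H3K9 antibody with streptavidin donor and anti-IgG acceptor beads. Final levels are 20 nM enzyme, 500 nM peptide, 20 uM SAM; 2 h RT.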
JMJD2E inh: JMJD2E (human) demethylase inhibition, confirmation. shares compounds with JMJD2A Tudor. Potency, µM (highest dose often 56.8 µM), for the others: at the highest dose activity change, negative = inhibition, hits mostly inhibitors. Recombinant JMJD2E, FDH-coupled NADH fluorescence (FDH is formaldehyde dehydrogenase). 140 tested, 93% active
FDH inh: counter-screen for JMJD2E inhibitors: Pseudomonas putida formaldehyde dehydrogenase. shares compounds with JMJD2A Tudor. FDH enzyme assay, NADH fluorescence kinetic. Potency, µM (doses to about 56.7 µM), for inactives: at the highest dose activity, negative = inhibition, hits mostly inhibitors. 140 tested, 10% active
G9a inh-2: confirmation of human histone methyltransferase G9a inhibitors; shares compounds with JMJD2A Tudor; G9a H3K9 monomethylation, AlphaScreen, 2 h; Potency, µM, most hits filed as inhibitors; 370 tested, 89% active; also: potency is read from the fitted curve at half-maximal effect; nearly all actives have a fitted effect of over 65% in size
Numbers without * were called inactive; ? = inconclusive; . = no result given; ! = not confirmed by another sample; [ ] = remark or other dose. In the library only some 12% were active in any assay of this set; here they are far more common. Calls follow the shape of the dose curve; as a rule, active = well fitted curve in the direction sought with a large enough effect; inconclusive = small, poorly fitted or top-dose-only effect, or another doubt; inactive = no such curve, though single readings can be large; an effect the other way counts as inactive or inconclusive.

SMILES	BAZ2B inh	HP1b binding inh	JMJD2A Tudor	Sfp inh	L3MBTL1 block	G9a inh-1	G9a inh-2	others
COc1ccc(NC(=O)CCOc2cc(C)ccc2C)cc1S(=O)(=O)N1CCCCC1	.	26.0%	-21.2%	.	1.0%	.	.
COc1ccc(OC)c(S(=O)(=O)Nc2cc(C(=O)O)ccc2N2CC3CC(C2)c2cccc(=O)n2C3)c1 (stereo not drawn)	1.4%	21.6%	-23.9%	24.5%	.	?	.
O=[S+]([O-])(c1cc2ccccc2o1)N1CCN([S+](=O)([O-])c2c(F)cccc2F)CC1	.	.	-10.3%	.	.	.	.
Oc1ccc(CN2CCCc3ccccc32)c2cccnc12	35.5µM*	?	?	-4.0%	28.2µM*	1.58µM*	.	JMJD2E inh=1.26µM*;FDH inh=-26.8%
CSc1nnc(C2CCCN2)n1C (stereo not drawn)	17.8µM*	27.5%	?	?	?	2.51µM*	4.48*
CSc1nn(Cc2cccc(Cl)c2)c(N(C(C)=O)C(C)=O)c1S(=O)(=O)c1ccccc1	-0.8%	23.4%	-10.6%	.	.	8.7%[59 µM]	.
CCNCCC(CCC(C)C)c1ccc2c(c1)OCO2 (stereo not drawn)	79.4µM*	-6.5%	?	?	.	1.58µM*	11.2*
COc1cc(CNc2ccc3c(c2)OCCO3)ccc1OCC(N)=O	-16.1%	7.1%	?	10.9%	3.9%	0.6%	.
CCN(CC)c1ccc(NC(=O)c2cnn3c(C(F)F)cc(-c4ccccc4)nc23)cc1	2.51µM*	?	8.91µM*	.	.	2µM*	4.57*
CCOc1c(Cl)cc(CNc2ccc(N3CCCC3)cc2)cc1OC	20µM*	44.7µM*	14.1µM*	79.4µM*	-20.4%	2.82µM*	6.31*
CN1CCC(N(C)CC(=O)Nc2cccc(Oc3ccccc3)c2)CC1	50.1µM*	-18.1%	6.31µM*	1.6%	.	?	?
CCc1ccc2oc(-c3cc(N)ccc3O)nc2c1	-4.7%	3.8%	-35.2%	-15.9%	-5.4%	?	?
CS(=O)(=O)Nc1nc2n(n1)C(c1ccccc1)C=C(c1ccc(Br)cc1)N2 (stereo not drawn)	-0.7%	86.4%	-16.2%	-4.2%	5.2%	?	.
CC(C)(C)C1=Nn2c(nnc2-c2ccccn2)SC1	20µM*	?	7.94µM*	56.2µM*	-91.0%	?	1.78*
CCS(=O)(=O)N1CCN(Cc2ccccc2OC)CC1	22.4µM*	?	3.16µM*	28.2µM*	16.3%	2.51µM*	?
COc1cc2c3nnc(-c4ccc(F)cc4)c-3cn(Cc3cccc(C)c3)c2cc1OC	2.4%	22.2%	-20.0%	7.6%	2.8%	20.3%[59 µM]	.
Cc1ccc(N2C(=O)CC(Sc3ncn[nH]3)C2=O)cc1C (stereo not drawn)	?	-61.6%	10µM*	50.1µM*	-3.1%	2µM*	.	JMJD2E inh=7.08µM*;FDH inh=0.224µM*
O=C(CO)[C@@H](O)C(O)[C@@H](O)CO (stereo partly drawn)	.	.	.	-0.5%	.	.	.
c1csc(Cc2nn3c(-c4n[nH]c5c4CCC5)nnc3s2)c1	?	-15.3%	?	-14.3%	.	?	12.6*
COc1ccccc1C(=O)Nc1ccc(-c2nnc(SCC(=O)O)n2C)cc1	?	30.3%	100µM*	7.4%	.	?	7.96*
Cc1cccc(OCCn2ccnc2)c1	-18.5%	32.2%	5.0%	-1.0%	.	?	.
